The panel holds about 79,000 compounds, 15% with a hit somewhere; the sample as a whole holds those more often. Activity calls are given as the source filed them. Cut-off read from the data, not from the text of the source: active = growth inhibition above about 70%; inactive = the rest.
How the values were obtained:
[1] = NCI Yeast Anticancer Drug Screen. Data for the wt1 strain (AID 149);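 note: 0% = growth of vehicle-treated wt1 cultures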; conditions: S. cerevisiae wt1 strain (SPY 50644) growth inhibition, active compounds read high
Outline: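 Yeast wt1 strain exposed to compounds; growth inhibition measured relative to vehicle-treated controls.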

[2] = NCI Yeast Anticancer Drug Screen. Data for the rad50EPP+ strain (AID 151);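 note: 0% = growth of vehicle-treated control cultures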; conditions: S. cerevisiae rad50 mutant strain, active compounds read high
Outline: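 Exposing the rad50EPP+ strain to each compound, growth was compared with vehicle-only cultures to give inhibition.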

[3] = NCI Yeast Anticancer Drug Screen. Data for the mgt1 strain (AID 153); conditions: S. cerevisiae mgt1 mutant growth inhibition, active compounds read high
Outline: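 Genetically defined yeast (mgt1) treated with compound; inhibition of growth expressed against vehicle-treated controls.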

[4] = NCI Yeast Anticancer Drug Screen. Data for the rad50 strain (AID 155);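 note: 0% = growth of vehicle-only cultures of the same strain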; conditions: S. cerevisiae rad50 strain growth inhibition, active compounds read high
Outline: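 Yeast carrying a defined DNA repair defect were exposed to test compounds, and growth was compared with vehicle-treated controls to give percent inhibition.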

[5] = NCI Yeast Anticancer Drug Screen. Data for the mec2-1 strain (AID 157); conditions: S. cerevisiae mec2-1 strain, active compounds read high
Outline: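 Readout is yeast growth inhibition, normalised to vehicle-treated controls, in the mec2-1 strain exposed to compound.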

[6] = NCI Yeast Anticancer Drug Screen. Data for the rad14 strain (AID 159);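 note: 0% = growth of vehicle-treated control cultures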; conditions: S. cerevisiae rad14 strain growth inhibition, active compounds read high
Outline: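 Yeast cells carrying a defined DNA-repair defect were exposed to compounds, and growth inhibition was calculated relative to vehicle-treated control cultures.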

[7] = NCI Yeast Anticancer Drug Screen. Data for the sgs1 mgt1 strain (AID 161);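 note: 0% = growth of cultures given vehicle only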; conditions: S. cerevisiae sgs1 mgt1 strain, active compounds read high
Outline: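 Compounds are added to genetically altered yeast, and growth is compared with cultures given vehicle alone to give percent inhibition.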

[8] = NCI Yeast Anticancer Drug Screen. Data for the CLN2oe strain (AID 163);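 note: 0% = growth of vehicle-only control cultures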; conditions: S. cerevisiae CLN2oe strain, active compounds read high
Outline: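 Values reflect how much compound exposure reduced yeast growth, referenced to vehicle-exposed cells. Assay organism is a strain with a defined genetic change affecting cell-cycle control.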

[9] = NCI Yeast Anticancer Drug Screen. Data for the cln2 rad14 strain (AID 165);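 note: 0% = growth equal to vehicle treated cultures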; conditions: S. cerevisiae cln2 rad14 strain, active compounds read high
Outline: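 Relative to vehicle controls, growth inhibition of compound-treated cln2 rad14 yeast was recorded.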

[10] = NCI Yeast Anticancer Drug Screen. Data for the bub3 strain (AID 167); conditions: S. cerevisiae bub3 mutant strain, active compounds read high
Outline: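 Compounds were applied to a genetically altered yeast strain carrying a cell-cycle control defect. Growth inhibition was scored against vehicle-treated controls.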

[11] = NCI Yeast Anticancer Drug Screen. Data for the wt2 strain (AID 169);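 note: 0% = growth of vehicle-treated yeast cultures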; conditions: S. cerevisiae wt2 strain growth inhibition, active compounds read high
Outline: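 Values express reduction in yeast growth under compound treatment, referenced to vehicle-treated cells.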

[12] = NCI Yeast Anticancer Drug Screen. Data for the mlh1 strain (AID 171);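 note: 0% = growth of vehicle-treated control cultures of the same strain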; conditions: S. cerevisiae mlh1 strain growth inhibition, active compounds read high
Outline: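 Steps: expose the defined-mutant yeast strain to compound; expose a parallel culture to vehicle; measure growth; express compound effect as inhibition relative to the vehicle culture.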

[13] = NCI Yeast Anticancer Drug Screen. Data for the sgs1 strain (AID 173);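 note: 0% = growth of vehicle-only control cultures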; conditions: S. cerevisiae sgs1 mutant, active compounds read high
Outline: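 Treat defined-mutant yeast with compound; measure growth; calculate inhibition relative to vehicle-treated cells.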

[14] = NCI Yeast Anticancer Drug Screen. Data for the mlh1 rad18 strain (AID 175); conditions: S. cerevisiae mlh1 rad18 strain growth inhibition, active compounds read high
Outline: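 Test agents were incubated with a yeast strain of defined genotype (DNA damage repair defect). Inhibition of growth was derived by comparison with vehicle-exposed cultures.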

[15] = NCI Yeast Anticancer Drug Screen. Data for the rad18 strain (AID 177); conditions: S. cerevisiae rad18 mutant growth inhibition, active compounds read high
Outline: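 A genetically defined yeast mutant impaired in DNA damage repair was treated with test compounds, then its growth was measured against cultures receiving vehicle alone.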

[16] = NCI Yeast Anticancer Drug Screen. Data for the rad52 strain (AID 147);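 note: 0% = growth of vehicle-treated control cultures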; conditions: S. cerevisiae rad52 mutant growth inhibition, active compounds read high
Outline: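 Screen used a yeast mutant impaired in DNA repair. After compound exposure, growth was measured. Values reflect inhibition compared with vehicle-treated cells.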

[17] = at 5.0 µM (retest, dose inferred, filed as 0.5)
[18] = at 50.0 µM (retest, dose inferred, filed as 5.0)

Measured: growth inhibition

COc1oc(C(=O)NC2CCCCC2)c(-c2ccc(Cl)cc2)c1S(=O)(=O)c1ccccc1
inactive: [1]; at 1.2 µM -19% | [1]; at 3.7 µM -5% | [1]; at 11.0 µM 68% | [2]; at 1.2 µM -22% | [2]; at 3.7 µM -19% | [2]; at 11.0 µM -18% | [2]; at 33.0 µM -5% | [2]; at 100.0 µM -11% | [3]; at 1.2 µM -21% | [3]; at 3.7 µM -17% | [3]; at 11.0 µM 60% | [4]; at 1.2 µM -29% | [4]; at 3.7 µM -2% | [4]; [17] 64% | [4]; at 11.0 µM 48% | [5]; at 1.2 µM 1% | [5]; at 3.7 µM 3% | [5]; [17] 22% | [6]; at 1.2 µM -22% | [6]; at 3.7 µM -17% | [6]; at 11.0 µM 23% | [7]; [17] -10% | [8]; at 1.2 µM -1% | [8]; at 3.7 µM 0% | [8]; at 11.0 µM 30% | [9]; [17] 15% | [10]; at 1.2 µM -18% | [10]; at 3.7 µM -25% | [10]; [17] 8% | [10]; at 11.0 µM 47% | [11]; at 1.2 µM -1% | [11]; at 3.7 µM 22% | [12]; at 1.2 µM -20% | [12]; at 3.7 µM -7% | [12]; at 11.0 µM 41% | [13]; at 1.2 µM -4% | [13]; at 3.7 µM -1% | [13]; at 11.0 µM 52% | [14]; [17] 16% | [14]; at 50.0 µM 45.4%
active: [1]; at 33.0 µM 91% | [1]; at 100.0 µM 87% | [3]; at 33.0 µM 89% | [3]; at 100.0 µM 86% | [4]; at 33.0 µM 83% | [4]; [18] 92% | [4]; at 50.0 µM 75.1% | [4]; at 100.0 µM 78% | [5]; at 11.0 µM 70% | [5]; at 33.0 µM 92% | [5]; [18] 91% | [5]; at 50.0 µM 78.8% | [5]; at 100.0 µM 88% | [6]; at 33.0 µM 82% | [6]; at 100.0 µM 74% | [7]; [18] 88% | [7]; at 50.0 µM 78.2% | [8]; at 33.0 µM 91% | [8]; at 100.0 µM 83% | [9]; [18] 87% | [9]; at 50.0 µM 76.9% | [10]; at 33.0 µM 90% | [10]; [18] 88% | [10]; at 50.0 µM 72.5% | [10]; at 100.0 µM 84% | [11]; at 11.0 µM 89% | [11]; at 33.0 µM 91% | [11]; at 100.0 µM 82% | [12]; at 33.0 µM 84% | [12]; at 100.0 µM 81% | [13]; at 33.0 µM 89% | [13]; at 100.0 µM 84% | [14]; [18] 84%

CCOC(=O)[C@H]1Nc2ccc(OC)cc2C2c3ccccc3CC21 (some centres undefined)
inactive: [1]; at 1.2 µM -29% | [1]; at 3.7 µM -27% | [1]; at 11.0 µM -25% | [1]; at 33.0 µM 50% | [2]; at 1.2 µM -25% | [2]; at 3.7 µM -19% | [2]; at 11.0 µM -23% | [2]; at 33.0 µM 10% | [2]; at 100.0 µM 4% | [4]; at 1.2 µM -21% | [4]; at 3.7 µM -12% | [4]; [17] 19% | [4]; at 11.0 µM -19% | [4]; at 33.0 µM 34% | [4]; [18] 9% | [5]; at 1.2 µM -48% | [5]; at 3.7 µM -21% | [5]; [17] -9% | [5]; at 11.0 µM -48% | [5]; at 33.0 µM 29% | [5]; [18] 13% | [5]; at 50.0 µM 34.1% | [6]; at 1.2 µM -54% | [6]; at 3.7 µM -49% | [6]; at 11.0 µM -50% | [6]; at 33.0 µM 0% | [7]; [17] 8% | [7]; [18] 53% | [7]; at 50.0 µM 55.5% | [8]; at 1.2 µM -23% | [8]; at 3.7 µM -28% | [8]; at 11.0 µM -21% | [8]; at 33.0 µM 39% | [9]; [17] 20% | [9]; [18] 37% | [9]; at 50.0 µM 57% | [10]; at 1.2 µM -26% | [10]; at 3.7 µM -19% | [10]; [17] 4% | [10]; at 11.0 µM -27% | [10]; at 33.0 µM 51% | [10]; at 50.0 µM 53.4% | [11]; at 1.2 µM -4% | [11]; at 3.7 µM -14% | [11]; at 11.0 µM -7% | [11]; at 33.0 µM 55% | [12]; at 1.2 µM -29% | [12]; at 3.7 µM -21% | [12]; at 11.0 µM -38% | [12]; at 33.0 µM 46% | [13]; at 1.2 µM 22% | [13]; at 3.7 µM 15% | [13]; at 11.0 µM 24% | [14]; [17] -13% | [14]; [18] 34% | [14]; at 50.0 µM 60.4% | [15]; at 1.2 µM 1% | [15]; at 3.7 µM -9% | [15]; at 11.0 µM 3% | [15]; at 33.0 µM 56%
active: [1]; at 100.0 µM 90% | [4]; at 50.0 µM 70% | [4]; at 100.0 µM 91% | [5]; at 100.0 µM 88% | [6]; at 100.0 µM 82% | [8]; at 100.0 µM 89% | [10]; [18] 83% | [10]; at 100.0 µM 90% | [11]; at 100.0 µM 85% | [12]; at 100.0 µM 86% | [13]; at 33.0 µM 71% | [13]; at 100.0 µM 90% | [15]; at 100.0 µM 93%

COc1cc(/C=N/Nc2nnc3c4ccccc4c4ncccc4c3n2)cc(OC)c1OC
inactive: [16]; at 1.2 µM 40% | [16]; at 3.7 µM 51% | [3]; at 1.2 µM 0% | [3]; at 3.7 µM 1% | [3]; at 11.0 µM 3% | [3]; at 33.0 µM 5% | [3]; at 100.0 µM 6% | [4]; at 1.2 µM 18% | [4]; at 3.7 µM 36% | [4]; [17] 4% | [4]; at 11.0 µM 66% | [4]; [18] 62% | [5]; at 1.2 µM 15% | [5]; at 3.7 µM 1% | [5]; [17] -2% | [5]; at 11.0 µM 3% | [5]; at 33.0 µM 9% | [5]; [18] -5% | [5]; at 50.0 µM 22.1% | [5]; at 100.0 µM 11% | [6]; at 1.2 µM -1% | [6]; at 3.7 µM 2% | [6]; at 11.0 µM 5% | [6]; at 33.0 µM 8% | [6]; at 100.0 µM 14% | [7]; [17] -5% | [7]; [18] -2% | [7]; at 50.0 µM 34% | [9]; [17] -7% | [9]; [18] -6% | [9]; at 50.0 µM 47.8% | [10]; at 1.2 µM -1% | [10]; at 3.7 µM -1% | [10]; [17] 1% | [10]; at 11.0 µM -4% | [10]; at 33.0 µM -11% | [10]; [18] -16% | [10]; at 50.0 µM 6.55% | [10]; at 100.0 µM -8% | [11]; at 1.2 µM -5% | [11]; at 3.7 µM -1% | [11]; at 11.0 µM -2% | [11]; at 33.0 µM -3% | [11]; at 100.0 µM -4% | [12]; at 1.2 µM -1% | [12]; at 3.7 µM 0% | [12]; at 11.0 µM -2% | [12]; at 33.0 µM 3% | [12]; at 100.0 µM 6% | [13]; at 1.2 µM 2% | [13]; at 3.7 µM 5% | [13]; at 11.0 µM 4% | [13]; at 33.0 µM 9% | [13]; at 100.0 µM 10% | [14]; [17] -25% | [14]; [18] -8% | [14]; at 50.0 µM 55.6% | [15]; at 1.2 µM 11% | [15]; at 3.7 µM 8% | [15]; at 11.0 µM 21% | [15]; at 33.0 µM 29% | [15]; at 100.0 µM 30%
active: [16]; at 11.0 µM 81% | [16]; at 33.0 µM 74% | [16]; at 100.0 µM 89% | [4]; at 33.0 µM 81% | [4]; at 50.0 µM 93% | [4]; at 100.0 µM 86%

From PubChem BioAssay (NCI)
